Test results from PubChem BioAssay (NCATS).
Inconclusive results are not listed. Active and inactive are the calls of the source. Calls come from the whole dose curve; as a rule, active = well fitted cell-killing curve with a large enough effect; inconclusive = small, poorly fitted or top-dose-only effect, or effect the other way; inactive = flat fitted curve, though single readings scatter.

What was measured:
Test in all cases: Primary qHTS to identify gynecologic anti-cancer compounds using libraries of approved drugs and bioactive compounds (AID 1345084); note: nearly all actives have a fitted effect of over 55% in size
Details in all cases: Gynecologic cancer cell panel viability, ATPlite luminescence, 48 h; series mostly up to 57.5 µM
PA-1 = tested on: PA-1
Summary of the method: (§1)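 Cells, 1,000 per well, were allowed to settle for 16 h at 37 C before compound addition. Five concentrations were tested for 48 h, and viability was read by ATPlite luminescence after 15 min at room temperature.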

SKOV3 = tested on: SKOV3
Summary of the method: as §1

Tov-21-G = tested on: Tov-21-G
Summary of the method: as §1

Tov112D = tested on: Tov112D
Summary of the method: as §1
% is set by controls: 0 for no effect and ±100 for the full control effect; potency is the fitted concentration of half-maximal effect.

O=C(CN1C(=O)C2(CCCC2)NCC1c1cc(F)cc(F)c1)Nc1ccc2c(c1)CC1(C2)C(=O)Nc2ncccc21 (stereo not drawn)
inactive: Potency (PA-1) | Potency (SKOV3) | Potency (Tov-21-G) | Potency (Tov112D)

CON(C)C(=O)[C@H](O)[C@H](Cc1ccccc1)NC(=O)c1cc2cc(Cl)ccc2[nH]1
inactive: Potency (PA-1) | Potency (SKOV3) | Potency (Tov-21-G) | Potency (Tov112D)

CC(=O)OCC1(O)CCC2C(COC3OC(CO)C(O)C(O)C3OC(=O)/C=C/c3ccc(O)cc3)=COC(OC(=O)CC(C)C)C21 (stereo not drawn)
inactive: Potency (PA-1) | Potency (SKOV3) | Potency (Tov-21-G) | Potency (Tov112D)

N#C[C@@H]1C[C@H](F)CN1C(=O)CNC1[C@H]2CN(C(=O)c3ccc(F)cc3)C[C@@H]12 (stereo partly drawn)
inactive: Potency (PA-1) | Potency (SKOV3) | Potency (Tov-21-G) | Potency (Tov112D)

C=C1C(=O)O[C@@H]2C/C(C)=C\C(=O)/C=C(\C)[C@@H](OC(=O)/C(C)=C\C)[C@H](O)[C@@H]12
active: Potency (PA-1) 2.82 µM | Potency (SKOV3) 11.2 µM | Potency (Tov-21-G) 7.94 µM | Potency (Tov112D) 11.2 µM

Nc1ncnc2c1ncn2CCNCCCCCO
inactive: Potency (PA-1) | Potency (SKOV3) | Potency (Tov-21-G) | Potency (Tov112D)

OC1CCC(Nc2ncc3nc(Nc4c(F)cc(F)cc4F)n([C@H]4CCOC4)c3n2)CC1 (stereo partly drawn)
inactive: Potency (PA-1) | Potency (SKOV3) | Potency (Tov-21-G) | Potency (Tov112D)

CC(C)S(=O)(=O)N[C@H]1CCOC[C@@H]1c1ccc(-c2ccc(C#N)s2)cc1
inactive: Potency (PA-1) | Potency (SKOV3) | Potency (Tov-21-G) | Potency (Tov112D)

COC(=O)[C@H](O)[C@H]1C(C)(C)[C@H](OC(=O)C(C)C)[C@@]2(O)C(=O)[C@]1(C)C1CC[C@]3(C)C(CC(=O)O[C@H]3c3ccoc3)[C@]13O[C@@H]32 (stereo partly drawn)
inactive: Potency (PA-1) | Potency (SKOV3) | Potency (Tov-21-G) | Potency (Tov112D)

C[C@H](NC(c1cccc2[nH]c(=O)c(=O)[nH]c12)P(=O)(O)O)c1ccc(Br)cc1 (stereo partly drawn)
inactive: Potency (PA-1) | Potency (SKOV3) | Potency (Tov-21-G) | Potency (Tov112D)

C=CCC1=C[C@]2(OC)[C@H](C)[C@@H](c3ccc(O)c(OC)c3)O[C@]2(OC)CC1=O
inactive: Potency (PA-1) | Potency (SKOV3) | Potency (Tov-21-G) | Potency (Tov112D)

CC1=C2C[C@H]3O[C@@]3(C)CCC3O[C@@]3(C)C[C@@]2(O)OC1=O (stereo partly drawn)
inactive: Potency (PA-1) | Potency (SKOV3) | Potency (Tov-21-G) | Potency (Tov112D)

CC(C)C(NC(=O)c1ccc2ccccc2n1)C(=O)NC(CC(=O)O)C(=O)COc1c(F)cccc1F (stereo not drawn)
inactive: Potency (PA-1) | Potency (SKOV3) | Potency (Tov-21-G) | Potency (Tov112D)

COc1cc(N)c(Cl)cc1C(=O)NC[C@@H]1CCN2CCC[C@@H]12
inactive: Potency (PA-1) | Potency (SKOV3) | Potency (Tov-21-G) | Potency (Tov112D)

CC(=O)N[C@H]1[C@H](O[C@H]2CC[C@@]3(C)C(CC[C@]4(C)C3CC=C3C5CC(C)(C)CC[C@]5(C(=O)O)[C@H](O)C[C@]34C)C2(C)C)O[C@H](CO[C@@H]2OC[C@H](O)[C@H](O)[C@H]2O[C@@H]2OC[C@@H](O)[C@H](O)[C@H]2O)[C@@H](O)[C@@H]1O (stereo partly drawn)
inactive: activity change, negative = cytotoxicity (PA-1) 3.95% [at 11.6 µM] | activity change, negative = cytotoxicity (SKOV3) 10.7% [at 11.6 µM] | activity change, negative = cytotoxicity (Tov-21-G) -0.0551% [at 11.6 µM] | activity change, negative = cytotoxicity (Tov112D) -18.9% [at 11.6 µM]

C=C1CC[C@@H]2[C@](C)(CO[C@@H]3O[C@H](CO)[C@@H](O)[C@H](O)[C@H]3O)[C@H](O)CC[C@@]2(C)[C@@H]1C/C=C1/C(=O)OC[C@H]1O
inactive: Potency (PA-1) | Potency (SKOV3) | Potency (Tov-21-G) | Potency (Tov112D)

COc1ccc(-n2[nH]c(=O)c3[nH]c4cc(Cl)ccc4c(=O)c3c2=O)c(C)c1
inactive: Potency (PA-1) | Potency (SKOV3) | Potency (Tov-21-G) | Potency (Tov112D)

CN[C@@H]1[C@H](O[C@H]2[C@H](O[C@@H]3[C@@H](O)[C@H](O)[C@@H](N=C(N)N)[C@H](O)[C@H]3N=C(N)N)O[C@@H](C)[C@]2(O)C=O)O[C@@H](CO)[C@H](O)[C@H]1O
inactive: Potency (PA-1) | Potency (SKOV3) | Potency (Tov-21-G) | Potency (Tov112D)

CC(=O)OC[C@]12[C@H](OC(C)=O)C(=O)[C@@H]3[C@@H](OC(C)=O)[C@@]14O[C@@]3(C)COC(=O)c1cccnc1[C@@H](C)[C@H](C)C(=O)O[C@@H]([C@H](O)[C@@H]2OC(C)=O)[C@]4(C)O
inactive: Potency (PA-1) | Potency (SKOV3) | Potency (Tov-21-G) | Potency (Tov112D)

CC(Cc1cc2c(c(C(N)=O)c1)N(CCCO)CC2)NCCOc1ccccc1OCC(F)(F)F (stereo not drawn)
inactive: Potency (PA-1) | Potency (SKOV3) | Potency (Tov-21-G) | Potency (Tov112D)

COc1c2c(c(C)c3c1C(=O)OC3)OC1(C)CC(O)C(C(C)(C)O)C(C)(CCC(=O)O)C1C2 (stereo not drawn)
inactive: Potency (PA-1) | Potency (SKOV3) | Potency (Tov-21-G) | Potency (Tov112D)

COc1cccc(C(=O)N2CCN(C(=O)COc3cccc(C)c3)CC2)c1OC
inactive: Potency (PA-1) | Potency (SKOV3) | Potency (Tov-21-G) | Potency (Tov112D)
